Source: PubChem BioAssay
Values joined by “and” are separate entries in the source; they are usually repeats but may differ in a detail not shown here. Equal entries are not always repeated. Active and inactive are the calls of the source. Unless noted, no stated cut-off is given here; in the data, active means parasite load remaining mostly below about 12% (no sharp cut-off); inactive means mostly above about 10%.

Experiments:
[1] = liver-stage malaria parasite growth inhibition, primary screen, cell-based, HepG2, luciferase luminescence, HepG2 viability (AID 624349);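 further: 100% = mean of DMSO negative control wells on the same plate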; settings: P. berghei liver stage in HepG2, luciferase luminescence, concentration not given here; parasite load remaining: stronger effect = lower value; viability: measured here: HepG2 viability without parasites
[2] = stimulators of nuclear beta-catenin in C2C12, primary screen, imaging, WNT3A-conditioned medium, mouse C2C12, NPC library (AID 1117326; in the data active means nuclear beta-catenin stimulation mostly above about 4.2%, no sharp cut-off; inactive means mostly below about 10%; further: reference of the scale not given here); settings: stronger effect = higher value

| Structure (SMILES) | parasite load remaining [1] | viability [1] | nuclear beta-catenin stimulation ([2]; at 10 µM) | nuclear beta-catenin stimulation ([2]; stimulation, at 2 µM) [%] |
| --- | --- | --- | --- | --- |
| O=C1C(O)=C(O)C(=O)C(O)=C1O | 67.5% (inactive) and 145% (inactive) and 28.2% (inactive) | 94.1% and 90.9% and 99% | -1.5% (inactive) | 0.7 |
| C#CCN[C@@H]1CCc2ccccc21 | – | – | 0.9% (inactive) | 1.4 |
| CC(C)(C)CC(C)(C)c1ccc(O)c(Cc2ccc(Cl)cc2Cl)c1 | 157% (inactive) | 83.5% | 0.1% (inactive) | 6.3 |
| CCC[C@H](N[C@@H](C)C(=O)N1[C@H](C(=O)O)C[C@@H]2CCCC[C@@H]21)C(=O)OCC | 98.2% (inactive) and 68.9% (inactive) and 42.7% (inactive) | 70.3% and 83% and 98.6% | 1.3% (inactive) | 0.5 |
| Cc1c(N(C)C)c(=O)n(-c2ccccc2)n1C | 18.2% (inactive) and 103% (inactive) and 38% (inactive) | 52.4% and 97.7% and 84.1% | 2.9% (inactive) | 0.6 |
| CCN(CC)CCOC(=O)C(Cc1cccc2ccccc12)CC1CCCO1 (centres undefined) | – | – | 0.6% (inactive) | 0.5 |
| CN1CCCN=C1COC(=O)C(O)(c1ccccc1)C1CCCCC1 (centres undefined) | 69.1% (inactive) and 57.9% (inactive) | 80.4% and 101% | 3% (inactive) | 1.9 |
| O=C(O)c1ccccc1OP(=O)(O)O | 79.1% (inactive) and 102% (inactive) | 101% and 71.6% | 0.8% (inactive) | 2.9 |
| CCCCOC(=O)c1ccc(N)cc1 | 111% (inactive) and 65.2% (inactive) | 96.4% and 75.1% and 101% | -0.2% (inactive) | 1 |
| CN(C)c1ccc(C(=C2C=CC(=[N+](C)C)C=C2)c2ccc(N(C)C)cc2)cc1 | -0.57% (inactive) and -0.18% (inactive) | 16.5% and 0% | 1% (inactive) | 28.6 |
| CCCOc1ccc2nc(NC(=O)OC)[nH]c2c1 | 150% (inactive) and 18.1% (inactive) and 53.4% (inactive) | 91% and 99.5% and 84% | 77% (active) | 60.9 |
| CO[C@@]12[C@H](COC(N)=O)C3=C(C(=O)C(C)=C(N)C3=O)N1C[C@@H]1N[C@@H]12 | -0.17% (inactive) | 11% | 26.8% (inactive) | 11.6 |
| O=c1oc2c(O)c(O)cc3c(=O)oc4c(O)c(O)cc1c4c23 | 130% (inactive) | 65.1% | -1.4% (inactive) | 2.3 |
| Nc1ccc(S(N)(=O)=O)cc1 | 105% (inactive) and 77.1% (inactive) and 50.7% (inactive) | 101% and 73.5% and 90.2% | 0.6% (inactive) | 0.5 |
| COc1cc2c3cc1Oc1cc(ccc1O)C[C@@H]1c4c(cc(OC)c(O)c4Oc4ccc(cc4)C[C@@H]3N(C)CC2)CC[N+]1(C)C | 55.9% (inactive) and 65.3% (inactive) | 118% and 192% | 3.1% (inactive) | -0.1 |
| CCn1cc(C(=O)O)c(=O)c2cc(F)c(N3CCNCC3)nc21 | 165% (inactive) and 68.7% (inactive) and 19.5% (inactive) | – | -0.6% (inactive) | 0.6 |
| Nc1ccc(S(=O)(=O)Nc2cnc3ccccc3n2)cc1 | 113% (inactive) and 43.6% (inactive) | 98.9% and 97% | -0.3% (inactive) | 0.7 |
| O=C(O)CCNC(=O)c1ccccc1 | 140% (inactive) | 88.4% | 3.5% (inactive) | 0.2 |
| O=c1ccc2ccccc2o1 | 71% (inactive) | 94.5% | -0.2% (inactive) | -0.6 |
| Cc1c(NC(=O)c2cccnc2)c(=O)n(-c2ccccc2)n1C | 43.9% (inactive) and 167% (inactive) and 109% (inactive) | 47% and 88.9% and 92.6% | -1.7% (inactive) | 1.7 |
| C/C=C(/C(=C/C)c1ccc(O)cc1)c1ccc(O)cc1 | 99.8% (inactive) and 85.1% (inactive) and 15.2% (inactive) | 93.2% and 76.6% and 68.2% | 20.4% (inactive) | 2.2 |

| Structure (SMILES) | parasite load remaining [1] | viability [1] | nuclear beta-catenin stimulation ([2]; at 10 µM) | nuclear beta-catenin stimulation ([2]; stimulation, at 2 µM) [%] |
| --- | --- | --- | --- | --- |
| CC(=O)Oc1ccc(C(c2ccc(OC(C)=O)cc2)c2ccccn2)cc1 | – | – | -0.9% (inactive) | -2.7 |
| COc1ccc(-c2cc(C(F)F)nn2-c2ccc(S(N)(=O)=O)cc2)cc1F | 70.5% (inactive) | 97.2% | 4% (inactive) | 0.7 |
| Cc1[nH]c(C)c(Cl)c(=O)c1Cl | 132% (inactive) and 21.1% (inactive) and 5.5% (inactive) | 78.8% and 117% and 80.5% | 1.4% (inactive) | 0.4 |
| CCCCc1nc(Cl)c(CO)n1Cc1ccc(-c2ccccc2-c2nn[nH]n2)cc1 | 128% (inactive) and 49.4% (inactive) | 84.8% and 98.4% | 2.6% (inactive) | 2.1 |
| Nc1ncnc2c1ncn2[C@@H]1O[C@H](CO)[C@@H](O)[C@H]1O | 102% (inactive) and 72.2% (inactive) | 77.4% and 98.9% | 10.9% (inactive) | 1.8 |
| Nc1nccs1 | 56.3% (inactive) | 97.8% | -1.6% (inactive) | 0.3 |
| COc1ccc2cc3[n+](cc2c1OC)CCc1cc2c(cc1-3)OCO2 | 31.4% (inactive) and 124% (inactive) and 72.9% (inactive) | 103% and 67.6% and 82.6% | 0.6% (inactive) | 0 |
| O=C(CCCN1CCN(c2ccccn2)CC1)c1ccc(F)cc1 | – | – | 0.1% (inactive) | -1 |
| Nc1ccc(N=Nc2ccccc2)c(N)n1 | 122% (inactive) and 140% (inactive) and 51.9% (inactive) | 90.8% and 67.3% and 81.9% | 5.9% (inactive) | 3.5 |
| O=P(O)(O)C(O)(Cc1cccnc1)P(=O)(O)O | 12.3% (inactive) and 1.41% (inactive) | 96.3% and 95% | -1.2% (inactive) | -0.8 |
| CNC[C@H](O)[C@@H](O)[C@H](O)[C@H](O)CO | 64.5% (inactive) | 224% | -1.8% (inactive) | -1.1 |
| CC(=O)[C@@]1(O)CC[C@H]2[C@@H]3C[C@H](C)C4=CC(=O)C=C[C@]4(C)[C@@]3(F)[C@@H](O)C[C@@]21C | 127% (inactive) | 102% | 2.3% (inactive) | 0.2 |
| CC1(C)S[C@@H]2[C@H](NC(=O)C(C(=O)O)c3ccccc3)C(=O)N2[C@H]1C(=O)O (some centres undefined) | 87.5% (inactive) and 61.7% (inactive) | 75.2% and 98.9% | -0.3% (inactive) | -0.3 |
| C[C@@H]1CN(c2c(F)c(N)c3c(=O)c(C(=O)O)cn(C4CC4)c3c2F)C[C@H](C)N1 | 16.6% (inactive) | 70% | -1.1% (inactive) | -1.1 |
| O=C(O)CCC(=O)Nc1ccc(S(=O)(=O)Nc2nccs2)cc1 | 92.2% (inactive) and 146% (inactive) and 21.3% (inactive) | 97.3% and 69.1% and 82.2% | -0.6% (inactive) | 0.6 |
| Cc1c(C(N)=O)cc([N+](=O)[O-])cc1[N+](=O)[O-] | 143% (inactive) | 90.9% | -0.3% (inactive) | -0.9 |
| CC(=O)N(O)CCCCCNC(=O)CCC(=O)N(O)CCCCCNC(=O)CCC(=O)N(O)CCCCCN | 87.4% (inactive) and 82.1% (inactive) and 111% (inactive) | 104% and 70.2% and 87.4% | -0.3% (inactive) | -1.8 |
| CC1(C)O[C@@H]2C[C@H]3[C@@H]4CCC5=CC(=O)CC[C@]5(C)[C@@]4(F)[C@@H](O)C[C@]3(C)[C@]2(C(=O)CCl)O1 | 116% (inactive) | 97.4% | -0.6% (inactive) | 0.3 |
| CCC(=O)c1c(O)cc(O)cc1O | 100% (inactive) | 70.3% | 1.8% (inactive) | 2 |
| CCCCN(CCCC)CCC(O)c1cc2c(Cl)cc(Cl)cc2c2cc(C(F)(F)F)ccc12 (centres undefined) | 57.2% (inactive) | 69.5% | 5.2% (inactive) | 0.7 |
| O=C(O)CCCC[C@@H]1SC[C@@H]2NC(=O)N[C@@H]21 | 125% (inactive) and 81.9% (inactive) | 117% and 77.7% | 0.3% (inactive) | 1.3 |
